HTT aggregate – inhibitors of mutant huntingtin aggregate formation in PC12 cells. 1.1% of 220,000 active. Potency, µM (highest dose often 46.1 µM), inactives show at the highest dose activity change, negative = inhibition, usual class: inhibitors. PC12 HttQ103-GFP aggregates, Acumen cytometry, 40 h; also: % is scaled to controls: 0 for no effect and ±100 for the full control effect; nearly all actives have a fitted effect of over 60% in size
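Multiplexed with ATP-based cell death, this channel scores GFP aggregates in PC12 cells expressing inducible HTTex1-Q103-GFP. Induction used 100 nM tebufenozide; compounds were tested in concentration series.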
ATXN2 expr inh – reduces ATXN2 reporter expression in HEK-293 cells | HEK-293 ATXN2-luciferase reporter, luminescence, 24 h | Potency, µM (doses to about 57 µM), for inactives: at the top dose activity change, negative = inhibition, actives largely listed as inhibitors | 0.72% of 360,000 active | AID 1745845; also: % is scaled to controls: 0 for no effect and ±100 for the full control effect; nearly all actives have a fitted effect of over 55% in size
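ATXN2-luciferase reporter cells (luciferase flanked by upstream and downstream ATXN2 gene portions) were treated 24 h at 37 °C with compounds at up to 57 uM. SteadyGlo luminescence gave expression; GF-AFC fluorescence gave viability.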
ATXN viability – viability counter-screen for ATXN expression inhibitors; S2 cells (HEK-293 line with an ATXN2-luciferase reporter) viability, CellTiter-Fluor protease fluorescence, 24 h; Potency, µM (highest dose often 56.7 µM), hits mostly cytotoxic; 0.49% of 400,000 active; also: nearly all actives have a fitted effect of over 40% in size
HepG2 viability – HepG2 cytotoxicity, counter-screen for TGF-b inhibitors. HepG2 CAGA-GFP viability, ATP luminescence, 18 h. Potency, µM (titrated, usually from 46.1 µM), for the others: at the top dose activity change, negative = cytotoxicity, hits mostly cytotoxic. 0.76% of 410,000 active
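CellTiter-Glo luminescence gave cytotoxicity after 18 hours at 37 degrees C. The cells were HepG2 CAGA-GFP in 1% FBS DMEM, stimulated with 500 pg/mL TGF-beta after compound addition. %Activity was normalised to no-cell wells (complete cell-killing) and DMSO (no toxicity), and curves were fitted and classified.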
HTT cytoprotect – Huntington cell model cytoprotection by ATP luminescence. 0.14% of 230,000 active. AID 1471. PC12 HTT-Q103 induced, cytoprotection, ATP luminescence, 40 h. Potency, µM (doses to about 56.4 µM), for the others: cytoprotection (ATP increase), usual class: activators; also: % of control where 0% means no effect; nearly all actives have a fitted effect of over 45% in size
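PC12 cells with ecdysone-inducible HTT exon 1 Q103-GFP, induced with 100 nM tebufenozide and co-treated with library compounds in a dose series (1536-well, 1500 cells/well). Cytoprotection read as ATP content by ATPlite luminescence.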
TGFb SMAD3 inh – blocks TGF-b signaling; HepG2 CAGA-GFP TGF-b/SMAD3 reporter, GFP fluorescence, 18 h; TGF-beta stimulated, 500 pg/mL final; Potency, µM (doses to about 46.1 µM), inactives show top-dose activity, negative = inhibition, usual class: inhibitors; 1.2% of 410,000 active; also: % is scaled to controls: 0 for no effect and ±100 for the full control effect; nearly all actives have a fitted effect of over 65% in size
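Smad-responsive CAGA-GFP expression was quantified in HEPG2 cells exposed to compounds and 500 pg/mL final TGF-beta for 18 h at 37 degrees C; unstimulated wells defined full inhibition.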
* = called active by the depositor; i = inactive; u = inconclusive; x = not tested or not shown; [ ] = another dose, or the depositor's remark. An excerpt weighted towards active compounds, which were near 2.8% of everything screened. Calls follow the shape of the dose curve; as a rule, active = well fitted curve in the direction sought with a large enough effect; inconclusive = small, poorly fitted or top-dose-only effect, or another doubt; inactive = no such curve, though single readings can be large; an effect the other way counts as inactive or inconclusive. Potency is read from the fitted curve at half-maximal effect.

SMILES	HTT aggregate	ATXN2 expr inh	ATXN viability	HepG2 viability	HTT cytoprotect	TGFb SMAD3 inh
COc1cccc(/C=N/NC(=O)N/N=C/c2cccc(OC)c2O)c1O	x	u	i	-11.0%	x	-9.6%
CCOC(=O)c1c(SCCN2CCCC2)n(-c2ccccc2)c(=S)n(-c2ccccc2)c1=O	x	22.4µM*	u	-46.6%	x	u
CCc1ccc(C(=O)CN(C#N)c2nc(C)cc(C)n2)cc1	u	-29.4%	u	11.2µM*	-47.5%	u
O=Cc1ccc(CS)cc1	x	x	x	-18.2%	x	-9.8%
CCNc1nc(NC(C)C)nc(N(C#N)CCOc2ccc(Cl)cc2Cl)n1	35.5µM*	-3.3%	i	-42.5%	-5.4%	u
CCCC/C(C)=N/NC(=O)CN(c1ccc(Br)cc1)S(=O)(=O)c1ccccc1	-8.1%	-8.7%	i	1.9%	x	-19.7%
Cc1ccc(-c2nnc(NC(=O)c3ccc([N+](=O)[O-])o3)o2)c(C)c1	x	u	u	-6.1%	x	-19.4%
CCOC(=O)c1ccccc1NC(=O)c1c(O)c2ccccc2n(CC)c1=O	u	-6.1%	i	-1.8%	u	-3.6%
COc1ccc(/C=N/NC(=O)c2nc(-c3ccccc3)n(-c3ccccc3)n2)c(O)c1	-30.9%	3.98µM*	i	-5.2%	x	0.0%
C[C@H](c1ccccc1)N1C[C@H](COCc2ccccc2)Oc2cc(N3CC[C@H](N(C)C)C3)ccc2S1(=O)=O	x	u	15.8µM*	x	x	x
O=C(c1ccoc1)N1CCN(c2cc(-c3ccco3)nc3cc(-c4ccccc4)nn23)CC1	x	25.1µM*	u	-12.6%	x	u
CN1CCN(CC(O)COC(c2ccc(Cl)cc2)c2ccc(Cl)cc2)CC1 (stereo not drawn)	x	x	i	10µM*	x	u
Cc1cc(C)nc(N/N=C2/CCCC/C2=C\c2ccccc2)n1	4.47µM*	0.947µM*	u	-47.2%	-55.4%[10 µM]	u
CCCCCCCN(C(=O)CCl)c1cccc(C)c1	-3.3%	25.1µM*	x	-28.4%	-18.3%[10 µM]	u
C[C@H](C(=O)c1ccccc1)[C@@H](c1ccccc1)N1CCOCC1	x	x	x	x	-1.6%[10 µM]	x
OC1(c2cccnc2)CCN(Cc2ccc3c(c2)CN(Cc2ccc(F)c(F)c2)CCO3)CC1	x	x	i	x	x	x
Clc1ccc2nc[nH]c2c1	x	x	x	-40.6%	x	-21.2%
O=C(Nc1ccc(F)cc1F)N1CCN(c2ccc(Cl)c(Cl)c2)CC1	x	20µM*	u	-38.6%	x	u
CN(C)CCNC(=O)COc1ccc(Cl)cc1Cl	-0.9%	2.9%	i	-4.0%	x	-17.1%
O=C(CSc1nccc(-c2cccs2)n1)Nc1ccc(F)c(Cl)c1	-9.6%[9.22 µM]	x	i	-46.4%	4.9%[10 µM]	12.6µM*
Oc1c(N=Nc2ccccn2)ccc2ccccc12	3.16µM*	7.94µM*	10µM*	-43.6%	-71.4%	6.31µM*
CCOCCOC(=O)/C=C/c1ccc(OC)cc1	x	28.2%	i	x	x	x
O=C(N/N=C/c1ccc(OC2CSC2)cc1)c1ccccc1	-25.2%	5.2%	u	-24.8%	-26.3%	-8.5%
CN(Cc1ccccc1)C(=O)c1ccc(Nc2nc(C(N)Cc3ccccc3)cs2)nc1 (stereo not drawn)	x	14.1µM*	15.8µM*	15.8µM*	x	u
CCOC(=O)c1c(CC(C)C)csc1NC(=O)CCl	11.0%	-17.9%	u	20µM*	u	-9.9%
SMILES	HTT aggregate	ATXN2 expr inh	ATXN viability	HepG2 viability	HTT cytoprotect	TGFb SMAD3 inh
COC(=O)c1cccc(C(=O)N2CCc3c(cnc(C)c3CNC(=O)/C=C/c3cccs3)C2)c1	x	x	i	x	x	x
OC(CNc1ccccc1)COc1ccc(OCC(O)CNc2ccccc2)cc1 (stereo not drawn)	11.2µM*	u	u	-7.3%	-74.7%	u
CC1(C)[C@@H]2CC[C@@](C)(C2)[C@H]1OC(=O)c1ccccc1C(=O)O	x	x	x	x	1.5%[10 µM]	x
CO/N=C(/C(=O)N[C@@H]1C(=O)N2C(C(=O)O)=C(CSc3cnns3)CS[C@H]12)c1csc(N)n1	-9.0%	x	x	x	-3.5%	x
CO[C@@H]1/C=C\O[C@]2(C)Oc3c(C)c(O)c4c(O)c(cc(O)c4c3C2=O)NC(=O)/C(C)=C\C=C/[C@H](C)[C@@H](O)[C@H](C)[C@H](O)[C@H](C)[C@H](OC(C)=O)[C@@H]1C	x	x	x	x	-3.9%[10 µM]	x
CCOC(=O)C1=C(CSc2nc3ccccc3s2)NC(=O)NC1c1cc(C)ccc1C (stereo not drawn)	4.2%	-36.0%	u	11.2µM*	-41.0%	11.2µM*
S=C(NCCCc1cnc[nH]1)NCCCN(Cc1ccc(Cl)cc1)c1ccc(-c2ccccc2)cn1	x	x	x	-82.3%	x	u
Cn1c(CCNC(=O)C2CC23CCN(C(=O)C2=CCCC2)CC3)nc2ccccc21 (stereo not drawn)	x	x	i	x	x	x
NCC1CCN(c2nc3ccccc3c3c2CCCC3)CC1	x	u	28.2µM*	12.6µM*	x	u
COc1ccc(CCNc2ncnc3sccc23)cc1OC	1µM*	-25.8%	i	4.2%	13.5%[10 µM]	0.0%
NNC(=O)c1cc2c(ccc3ccccc32)o1	14.9%[9.22 µM]	-12.5%	x	-10.9%	-25.3%	-11.0%
O=[N+]([O-])c1ccc(Nc2ccccc2-c2ccccc2)c2nonc12	x	-28.6%	x	x	x	x
CCCCCc1cc(=O)oc2c(C(CCN(CC)CC)c3cc(OC)c(OC)c(OC)c3)c(OC)cc(OC)c12 (stereo not drawn)	-2.4%[9.22 µM]	u	31.6µM*	17.8µM*	-24.6%[10 µM]	u
Cn1c(=O)n(-c2ccc(C(C)(C)C#N)cc2)c2c3cc(-c4cnc5ccccc5c4)ccc3ncc21	x	u	x	-15.0%[92.2 µM]	x	u
O=C(N/N=C/c1cn(-c2ccccc2)nc1-c1cc2ccccc2o1)c1cccnc1	0.4%	x	i	9.7%	0.5%[10 µM]	-8.1%
CCCCCCOc1ccc(/C(C)=N/NC2=NCCN2)cc1[N+](=O)[O-]	x	x	17.8µM*	20µM*	x	u
Cc1cnc(Nc2ccc(F)cc2Cl)nc1-c1c[nH]c(C(=O)N[C@H](CO)c2cccc(Cl)c2)c1	x	24.3µM*	x	x	x	x
COc1ccc(C(=O)/C=C/c2cccs2)c(OC(=O)N2CCOCC2)c1	-6.4%	-2.7%[11.3 µM]	i	6.3%	5.1%[10 µM]	-9.2%
CC(C)Cc1csc(NC(=O)c2ccc(Cl)cc2)c1C(=O)O	22.4µM*	27.7%	i	-26.5%	10.8%[10 µM]	u
CC(C)(C)CC(=O)OCC(=O)[C@@]1(O)CC[C@H]2[C@@H]3CCC4=CC(=O)C=C[C@]4(C)[C@H]3[C@@H](O)C[C@@]21C	x	-13.6%	u	x	x	x

Screening results deposited in PubChem BioAssay by National Center for Advancing Translational Sciences (NCATS).
